PubChem BioAssay (NCATS)
Records with an inconclusive call do not appear. Activity calls are given as the source filed them. Calls follow the shape of the dose curve; as a rule, active = well fitted cell-killing curve with a large enough effect; inconclusive = small, poorly fitted or top-dose-only effect; inactive = flat fitted curve, though single readings scatter.

Assay: Cell Viability - LYMP2-009 (AID 968);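 also: cells exposed to compound for 24 h at 37 °C; nearly all actives have a fitted effect of over 55% in size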;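 as to activity change, negative = viability loss: 0% = DMSO alone and the full-kill end = tetraoctylammonium bromide at 92 µM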
Conditions: LYMP2-009 lymphoblastoid cell viability; series mostly up to 92.2 µM; activity change, negative = viability loss: at the top concentration
Excerpt: NIH Chemical Genomics Center [NCGC]
NIH Molecular Libraries Screening Centers Network [MLSCN]
National Institutes of Environmental Health Sciences [NIEHS]
National Toxicology Program [NTP]
We have developed a 1536-well cell-based assay for quantitative high throughput screening (qHTS) against a number of cell lines to determine in vitro cytotoxicity of small molecules. This particular assay uses a human lymphoblastoid cell line (LYMP2-009) purchased from Coriell Institute for Medical Research.
NCGC Assay Protocol Summary:
The CellTiter-Glo luminescent cell viability assay (Promega) is a homogeneous method to measure the number of viable cells in culture. The end point readout of this assay is based on quantitation of intracellular ATP, an indicator of metabolic activity, using the luciferase reaction. Luciferase catalyzes the oxidation of beetle Luciferin to oxyluciferin and light in the presence of ATP. The luminescent signal is proportional to amount of ATP present.
Using the CellTiter-Glo luminescent cell viability assay, the amount of cellular ATP was measured in the lymphoblastoid cell line with complete culture medium following compound treatment for 24 hours. The assay was performed in opaque white Kalypsys 1536-well plates. In the screen, tetraoctylammonium bromide was used as positive control. Library compounds were measured for their ability to cause acute toxicity in the cell line, as reflected by a decrease in intracellular ATP levels, in a concentration-dependent manner. […] AC50 values were determined from concentration-response data modeled with the standard Hill equation.
qHTS protocol for CellTiter Glo lymphoblastoid cellular assay
[Step] [Parameter] [Value] [Description]
1. Reagent; 5 uL; 2500 lymphoblastoid cells/well
2. Time; 5 hr; 37 C incubation
4. Controls; 23 nL; Tetraoctylammonium bromide 6.4pM to 92 uM
5. Time; 24 hr; 37 C incubation
6. Reagent; 5 uL; CellTiter Glo reagent
7. Time; 30 min; Room Temperature
8. Detection; Luminescence; Viewlux plate reader
Keywords: cell viability, cytotoxicity, lymphoblastoid cell line, luminescence, NTPHTS, NTPHTS_NCGC, NIEHS, DSSTox, MLSMR, MLSCN, NIH Roadmap, qHTS, NCGC
Potency is read from the fitted curve at half-maximal effect.

| SMILES | activity change, negative = viability loss | Potency |
| --- | --- | --- |
| O=C(O)C(Cl)Br (stereo not given) | -12% (inactive) |  |
| Cc1ccc(N)cc1Cl | -1.79% (inactive) |  |
| O=C(O)CBr | -3.24% (inactive) |  |
| Clc1ccc(C(c2ccccc2Cl)C(Cl)(Cl)Cl)cc1 (stereo not given) | -16.6% (inactive) |  |
| c1ccc(Nc2ccc(Nc3ccccc3)cc2)cc1 | -15.2% (inactive) |  |
| Nc1ccc2ccccc2c1 | -9.25% (inactive) |  |
| CCOP(=O)(OCC)OCC | 0.483% (inactive) |  |
| CC(C)CC(C)N (stereo not given) | 0.277% (inactive) |  |
| Nc1cc(Cl)cc(C(=O)O)c1Cl | -0.461% (inactive) |  |
| C=CCc1cc(OC)c2c(c1)OCO2 | -14.8% (inactive) |  |
| O=[N+]([O-])c1cccc(CCl)c1 |  | 79.4 µM (active) |
| CC(C)(Cl)Cl | 2.51% (inactive) |  |
| O=[N+]([O-])c1cc(Cl)c(Cl)cc1Cl | -7.6% (inactive) |  |
| C=CC(=O)OCC(CC)CCCC (stereo not given) | -10.2% (inactive) |  |
| c1ccc2c(c1)CCNC2 | -0.0923% (inactive) |  |
| COc1ccccc1N | -9.79% (inactive) |  |
| c1ccc(NNc2ccccc2)cc1 | 11% (inactive) |  |
| CC(C)[N+](=O)[O-] | -0.0962% (inactive) |  |
| Nc1ccc(-c2ccccc2)cc1 | -11.8% (inactive) |  |
| CCN(CC)N=O | -1.89% (inactive) |  |

| SMILES | activity change, negative = viability loss | Potency |
| --- | --- | --- |
| CCCCCOC(=O)c1ccccc1C(=O)OCCCCC | -13.9% (inactive) |  |
| Nc1c(Br)cc([N+](=O)[O-])cc1[N+](=O)[O-] | -20.7% (inactive) |  |
| O=[N+]([O-])CCO | 1.71% (inactive) |  |
| CCCCCC[N+](=O)[O-] | -3.95% (inactive) |  |
| Cc1cnc[nH]1 | -5.02% (inactive) |  |
| CC(=O)NNc1ccccc1 | 0.0754% (inactive) |  |
| OC[P+](CO)(CO)CO |  | 25.1 µM (active) |
| Oc1cccc(Cl)c1Cl | 3.01% (inactive) |  |
| Cc1cc(N=Nc2ccccc2C)ccc1N | -19.3% (inactive) |  |
| c1ccoc1 | -10.1% (inactive) |  |
| CSSC | -2.52% (inactive) |  |
| CN(C)c1ccc(N)cc1 |  | 50.1 µM (active) |
| Clc1cccc(Cl)c1 | -11.2% (inactive) |  |
| CC(C)(C)c1ccccc1O | -12.8% (inactive) |  |
| Cc1ccc(N)c(N)c1 |  | 25.1 µM (active) |
| CCOP(=S)(OCC)SCCSCC | -11.7% (inactive) |  |
| CCCCC#N | 1.15% (inactive) |  |
| O=[N+]([O-])c1ccc(Cl)cc1 | -10.5% (inactive) |  |
| CCOC(=O)CBr | -16.5% (inactive) |  |
| O=C(Cc1ccccc1)OCc1ccccc1 | 7.6% (inactive) |  |
